In PubChem BioAssay (Tox21):
Records with an inconclusive call do not appear. A number with no mark means an inactive call. Calls of active or inactive are those of the source. The call rests on the fitted dose curve; in most records, active means well fitted cell-killing curve with a large enough effect in the repeat runs; inconclusive means weak or mixed curves, or effect the other way; inactive means flat fitted curve, though single readings scatter.

assay: qHTS assay to identify small molecule agonists of the TGF-beta/Smad signaling pathway - cell viability counter screen (AID 1346829); conditions: SBE-bla HEK293T viability, CellTiter-Glo luminescence, 5 h; series mostly up to 76.8 µM; activity change, negative = cytotoxicity: at the top concentration; further: nearly all actives have a fitted effect of over 45% in size; on activity change, negative = cytotoxicity: top concentration of the series differs between compounds
From the text: National Center for Advancing Translational Sciences [NCATS]
NIH Chemical Genomics Center [NCGC]
U.S. Environmental Protection Agency [EPA]
National Institutes of Environmental Health Sciences [NIEHS]
National Toxicology Program [NTP]
U.S. Food and Drug Administration [FDA]
Transforming growth factor beta (TGF-beta) superfamily consists of a large number of structurally related dimeric proteins that act as hormones or local mediators in regulating a wide range of biological functions. This superfamily includes TGF-betas themselves, the bone morphogenetic proteins (BMPs) and the activins. These ligands induce oligomerization of serine/threonine receptor kinases and phosphorylate the cytoplasmic signaling molecules of Smad protein family. CellSensor SBE-bla HEK 293T cell line (Life Technologies, Carlsbad, CA), responsive to TGF-beta was used to screen Tox21 10K compound library for identification of agonists/antagonists of the Smad signaling pathway. This cell line contains a beta-lactamase reporter gene under control of the Smad binding element (SBE) stably integrated into HEK 293T cells. Also cytotoxicity of the compounds was tested in parallel by measuring the cell viability using CellTiter-Glo assay system in the same wells.
Tox21 Assay Protocol Summary:
SBE-bla HEK 293T cells were dispensed at 4,000/well in 6 uL of assay medium into black wall/clear-bottom 1536-well plates using a Multidrop Combi (ThermoFisher Scientific, Waltham, MA) dispenser. After the assay plates were incubated at 37 C and 5% CO2 for an overnight, 23 nL of compounds dissolved in DMSO, positive controls or DMSO only was transferred to the assay plate by a Pintool station (Kalypsys, San Diego, CA). The assay plates were incubated at 37 C and 5% CO2 for 5 hr. One uL of LiveBLAzer B/G FRET substrate (Life Technologies) was added using a Flying Reagent Dispenser (FRD, Aurora Discovery, San Diego, CA) and the plates were incubated at room temperature for 2 hr. Fluorescence intensity (405 nm excitation, 460 nm and 530 nm emissions) was measured using an Envision plate reader (PerkinElmer, Shelton, CT). For cytotoxicity read, 4 uL of CellTiter-Glo reagent (Promega Corporation, Madison, WI) was added to each well of the assay plates using FRD. After 30min incubation at room temperature, the luminescence intensity was measured using ViewLux plate reader (PerkinElmer).
On the % scale 0 is the no-effect control and ±100 the full control effect; potency means the concentration at half of the fitted maximal effect.

Which “activity change, negative = cytotoxicity” value does the source give for Cc1cc(F)ccc1-c1cc(N2CC[C@@H](O)[C@H]2CO)ncc1N(C)C(=O)C(C)(C)c1cc(C(F)(F)F)cc(C(F)(F)F)c1 here?
The value was -21.2%.

Which “activity change, negative = cytotoxicity” value does the source give for C=CCc1cc(S(=O)(=O)c2ccc(O)c(CC=C)c2)ccc1O here?
Its value is -8.34%.

Which “activity change, negative = cytotoxicity” value does the source give for O=C1CCC/C=C\CCCCCCCCCC1 here?
The value was -14.5%.

Which “activity change, negative = cytotoxicity” value does the source give for CCN(CC)c1ccc(N=Nc2ccccc2)cc1 here?
Its value is -33.9%.

With Cc1ccc(S(=O)(=O)C(I)I)cc1 as the compound, how does the Potency read?
The Potency was 49 µM (active).

For C=C1CC[C@H]2O[C@]2(C)CC[C@@H]2[C@@H]1CC2(C)C, which “activity change, negative = cytotoxicity” value is on record?
The value was -13.9%.

Which activity change, negative = cytotoxicity does the source give for C=C[Si](C)(C)Cl here?
Its activity change, negative = cytotoxicity is 9.12% [at 6.97 µM].

With C=C(C)CCO as the compound, how does the “activity change, negative = cytotoxicity” value read?
The value was -6.93%.

With O=C1OC(=O)c2cc(-c3ccc4c(c3)C(=O)OC4=O)ccc21 as the compound, how does the “activity change, negative = cytotoxicity” value read?
The value was 6.85%.

For SC1CCCCC1, which “activity change, negative = cytotoxicity” value is on record?
The value was 27%.

For CCOC(=O)OC(=O)OCC, which “activity change, negative = cytotoxicity” value is on record?
The value was 0.596%.

Which “activity change, negative = cytotoxicity” value does the source give for CCCC(C)C=O (stereo not given) here?
Its value is 3.86%.

For CC(C=O)c1ccccc1 (stereo not given), which “activity change, negative = cytotoxicity” value is on record?
The value was -14.3%.

With Cc1c[nH]c(=O)[nH]c1=O as the compound, how does the “activity change, negative = cytotoxicity” value read?
The value was -14.4%.

Which “activity change, negative = cytotoxicity” value does the source give for Clc1nc(C(Cl)(Cl)Cl)c(Cl)c(Cl)c1Cl here?
Its value is -4.29%.

Which “activity change, negative = cytotoxicity” value does the source give for c1ccc2cc3c4ccccc4c4ccccc4c3cc2c1 here?
The value was -18.3%.

Which “activity change, negative = cytotoxicity” value does the source give for CCc1cccc(C)c1N(C(=O)C(=O)O)C(C)COC (stereo not given) here?
The value was -8.73%.

Which “activity change, negative = cytotoxicity” value does the source give for CC/C=C(\C)C=O here?
Its value is 1.61%.

With NC(=O)C1CO1 (stereo not given) as the compound, how does the “activity change, negative = cytotoxicity” value read?
Its value is -9.33%.

Which “activity change, negative = cytotoxicity” value does the source give for Nc1ccc(Oc2cccc(Oc3ccc(N)cc3)c2)cc1 here?
The value was 5.14%.

For CC(C)=NNC(N)=S, which “activity change, negative = cytotoxicity” value is on record?
Its value is -0.0805%.

Which “activity change, negative = cytotoxicity” value does the source give for O=C(CCN1CCC(c2ccccc2)C1)c1ccc2c(c1)OCCO2 (stereo not given) here?
Its value is -1.12% [at 35.3 µM].

For COC(=O)c1ccc([N+](=O)[O-])cc1, which “activity change, negative = cytotoxicity” value is on record?
The value was -0.304%.

Which “activity change, negative = cytotoxicity” value does the source give for COc1cccc(-c2ccc(/C=C\CN3CCCCCC3)cc2Cl)c1 here?
The value was -18.6%.

Which “activity change, negative = cytotoxicity” value does the source give for CC(=O)Nc1ccc(N=Nc2cc(C)ccc2O)cc1 here?
The value was -12.2%.

For CCOc1ccc([N+](=O)[O-])cc1, which “activity change, negative = cytotoxicity” value is on record?
Its value is -21.7%.

With CCN(CC)c1ccc(C=O)c(O)c1 as the compound, how does the “activity change, negative = cytotoxicity” value read?
The value was 20%.

For CC(C)C(=O)C(C)C, which “activity change, negative = cytotoxicity” value is on record?
Its value is -4.79%.

Which “activity change, negative = cytotoxicity” value does the source give for O=C(Nc1ccc([N+](=O)[O-])cc1)Nc1ccc([N+](=O)[O-])cc1 (tested in a mixture with another compound) here?
Its value is -9.42% [at 35.3 µM].

Which “activity change, negative = cytotoxicity” value does the source give for CCc1cccc(CC)c1 here?
The value was -4.81%.

With N#Cc1ccc(C/C(=N/NC(=O)Nc2ccc(OC(F)(F)F)cc2)c2cccc(C(F)(F)F)c2)cc1 as the compound, how does the “activity change, negative = cytotoxicity” value read?
The value was 35.5%.

For CC(O)(c1ccc(Cl)cc1)c1ccc(Cl)cc1, which “activity change, negative = cytotoxicity” value is on record?
Its value is -5.28%.

Which “activity change, negative = cytotoxicity” value does the source give for O=C(Cl)c1ccc(Cl)cc1Cl here?
The value was 3.42%.

For CC(C)(C)c1ccc(OC2CCCCC2O)cc1 (stereo not given), which “activity change, negative = cytotoxicity” value is on record?
Its value is -19.9%.

For Cc1ccc2nc(-c3ccc(N)cc3)sc2c1S(=O)(=O)O, which “activity change, negative = cytotoxicity” value is on record?
Its value is -0.429% [at 35.3 µM].

Which “activity change, negative = cytotoxicity” value does the source give for CCCCCCCCOC(=O)c1cc(O)c(O)c(O)c1 here?
The value was -7.9%.

With Cc1cccc(C)c1C as the compound, how does the “activity change, negative = cytotoxicity” value read?
The value was -2.21%.

With CC1CCC(C(C)(C)O)CC1 (stereo not given) as the compound, how does the “activity change, negative = cytotoxicity” value read?
Its value is -15.5%.

Which “activity change, negative = cytotoxicity” value does the source give for O=C1CCC(=O)N1 here?
Its value is -2.06%.

For O=C1OC2(c3ccccc31)c1ccc(O)c(Br)c1Oc1c2ccc(O)c1Br, which “activity change, negative = cytotoxicity” value is on record?
The value was -6.18%.
